# Source: PubChem BioAssay AID624483 (NMMLSC, 2012)
# Among all 360,000 compounds or so, about 11,000 (3.1%) were called active. About 2% were inconclusive and are not listed. For the sample, actives were picked, then their nearest neighbours and some compounds at random. A number with no mark means an inactive call. Cut-off read from the data, not from the text of the source: active = fluorescence intensity above about 16000; inconclusive = no clear call, values can overlap the other calls; inactive = below that.
# Test: counter-screen for toxin protease inhibitors: compound fluorescence, primary screen, artefact control for toxin protease inhibitor project, biochemical, multiplex microsphere, HTS (AID 624483)
# Settings: compound autofluorescence counterscreen, microsphere flow cytometry; hits give high values
row,SMILES,fluorescence intensity
1,CC(C)CCNC(=O)C(C)N(C(=O)Cn1nnc(-c2ccc(F)cc2)n1)C1CCCC1 (stereo not given),23500 (active)
2,CC(C)C[C@@H](N)c1nnc(SCC(=O)c2ccc(Cl)cc2)o1,9640
3,CCn1c(SCC(=O)Nc2cc(C)c(Cl)cc2OC)nnc1-c1ccco1,5870
4,Cc1ccccc1OCC(=O)NNC(=O)c1ccc(-n2cncn2)c([N+](=O)[O-])c1,5300
5,O=C(NCc1ccccc1)C1c2ccccc2OCC(=O)N1CCCN1CCOCC1 (stereo not given),4950
6,O=C(O)c1ccc(NC(=O)c2cccs2)cc1,23200 (active)
7,N#Cc1ccccc1NC(=O)c1ccc2c(c1)OCO2,3490
8,CCCC1NC(=S)NC(C)=C1C(C)=O (stereo not given),4600
9,C[C@H](NC(=O)C1CCN(S(=O)(=O)c2ccccc2)CC1)C(=O)NCc1ccccc1,5500
10,CCOc1ccc2nc(Cl)c(C3CC(c4ccccc4)=NN3C(=O)c3cccs3)cc2c1 (stereo not given),2410
11,O=C(NCC12CC3CC(C1)CC(CNC(=O)N1CCCC1)(C3)C2)N1CCCC1,16800 (active)
12,O=C(COc1ccc([N+](=O)[O-])cc1Cl)Nc1ccc2[nH]c(=O)[nH]c2c1,4100
13,CC(C)NC(=O)C1(C)CCCCCN1C(=O)c1ccc(-c2ccccc2)cc1 (stereo not given),3730
14,O=C1c2ccccc2C(c2nc3ccccc3[nH]2)N1c1ccccc1 (stereo not given),6040
15,CCOC(=O)[C@]12CCC=C1N(Cc1ccccc1)C(=O)[C@H](CC(=O)N1CCCC1)C2,5780
16,Cc1ccc(S(=O)(=O)N(C)C2(C)CCS(=O)(=O)C2)cc1 (stereo not given),21400 (active)
17,COCCCNC(=S)NCCNc1nc2cc(C)c(C)cc2cc1C#N,4720
18,NC(=O)c1c(NC(=O)CSc2nnc(-c3ccco3)n2N)sc2c1CCCC2,2490
19,CC(C)CN1CCC1(C)C(=O)Nc1ccc(OC(F)F)cc1 (stereo not given),3880
20,CSc1ncccc1C(=O)Nc1cccc(S(=O)(=O)N2CCOCC2)c1,4320

row,SMILES,fluorescence intensity
1,NC(=O)Cc1ccc2sc(-c3ccccc3)nc2c1,2610
2,Cc1ccc(-n2c(=O)c(C#N)cc3c(=O)n4ccccc4nc32)cc1C,24200 (active)
3,CC1(C(=O)NS(=O)(=O)c2cccc(OC(F)F)c2)CCN1C(=O)C1CC1 (stereo not given),3660
4,COc1cccc(-c2ccc3c(c2)N(Cc2ccccc2OC)C(=O)C(C)S3)c1 (stereo not given),4210
5,CCC(C)(C)NC(=O)CN(Cc1cccs1)C(=O)CNS(=O)(=O)c1ccc(F)cc1,4360
6,COC(=O)CN1C(=O)C2(C(C(=O)OC)=C(N)Oc3ccccc32)C2=C1CC(C)(C)CC2=O (stereo not given),23500 (active)
7,CCn1c(CSc2nc(C)cc(C)n2)nnc1SCC(N)=O,4570
8,CCNC(=O)C1(C)CCN(C(=O)c2ccccc2)C1 (stereo not given),3880
9,CS(=O)(=O)N(Cc1ccc(Cl)cc1)c1ccc(C(=O)NCCSCc2ccco2)cc1,10900
10,CC1CC(C)CN(CCCNC(=O)c2csc3c2CCCCC3)C1 (stereo not given),5260
11,CC(=O)Nc1ccc(-c2ccnc3c2CC(C(=O)NC(C)C)O3)cc1 (stereo not given),3750
12,CCOc1cnc(-c2c(-c3ccccc3Cl)noc2C)o1,2480
13,Cc1sc2ccccc2c1CNC[C@H]1O[C@@H](n2ccc(=O)[nH]c2=O)[C@H](O)[C@@H]1O,6010
14,Cc1c(NC(=O)c2cc(-c3ccc(Br)cc3)on2)c(=O)n(-c2ccccc2)n1C,5870
15,CNc1cnc(-c2cc(OC)c(OC)c(OC)c2)cn1,3800
16,CCCOc1ccc(F)cc1-c1cc(C(=O)Nc2ccc(F)c(Cl)c2)[nH]n1,3800
17,COCCn1c(SCC(=O)Nc2cc(Cl)ccc2OC)nc2c(c1=O)SC(C)C2 (stereo not given),4110
18,COC(=O)c1ccc(CNC(=O)C2CCC(=O)N(Cc3ccccn3)C2)cc1 (stereo not given),4790
19,CCOC(=O)Cc1csc(NC(=O)CSc2nnc(-c3cccnc3)n2Cc2ccco2)n1,4600
20,COc1cc(C=C(OC(C)=O)c2ccc3c(c2)OCO3)cc(OC)c1OC,6370

row,SMILES,fluorescence intensity
1,Cc1ccccc1N1C(=O)C2ON(c3ccccc3)C(c3ccncc3)C2C1=O (stereo not given),23600 (active)
2,Cc1ccc(NC(=O)C2(N3CCC3=O)CCCCC2)cc1,2510
3,COC(=O)c1sc(NC(=O)c2csc3c2CCCC3)nc1C,19100 (active)
4,O=C(Cc1ccc(Br)cc1)NCCN1CCOCC1,4390
5,CN(CCO)C(=O)c1nc[nH]c1C(=O)N(C)Cc1ccccc1,6070
6,c1ccc2c(C[n+]3csc4ccccc43)cccc2c1,24500 (active)
7,CC(=O)c1ccc(Nc2nc(C(N)c3ccccc3Cl)cs2)cc1 (stereo not given),3780
8,O=C(NCc1ccc2c(c1)OCO2)C12CC3CC(CC(C3)C1)C2,21300 (active)
9,Cc1ccc(-n2nc3cc(Cl)c(NC(=O)c4ccco4)cc3n2)cc1,20600 (active)
10,COc1ccc(C)cc1S(=O)(=O)Nc1cccc(Cl)c1Cl,2450
11,CCOCCCN(C(=O)Cn1nnc(-c2ccc(OC)c(OC)c2)n1)C(CC)C(=O)NC1CCCC1 (stereo not given),3360
12,C=CCN1C2CCCC1CC(NC(=S)Nc1cccc(OC)c1)C2 (stereo not given),4340
13,CCOC(=O)C1=C(CSc2nnnn2C)N(C)C(=O)NC1c1ccccc1 (stereo not given),4330
14,O=C(Cc1cccs1)N1CCCC(c2nc(-c3ccc(S(=O)(=O)N4CCCC4)cc3)no2)C1 (stereo not given),16600 (active)
15,O=CN1CCN(C(=O)c2ccc3c(c2)OCO3)CC1,6220
16,O=S(=O)(NCc1cccnc1)c1ccc(Cl)nc1,2520
17,CC1CN(C(=O)c2ccc([N+](=O)[O-])s2)CC(C)O1 (stereo not given),6540
18,Nn1c(Cc2cccc3ccccc23)nnc1SCC(=O)N1CC(=O)Nc2ccccc21,3230
19,COC(=O)c1ccc(C2C(Oc3ccccc3C)C(=O)N2CCc2ccc(OC)c(OC)c2)cc1 (stereo not given),2780
20,CCCCCCSc1nsc(N)n1,6410
